High-throughput results deposited in PubChem by several laboratories.
AMPAR-TARP mod: modulators of AMPA receptor GluA2-stargazin complexes | O88602+P19491 | HEK293 GluA2+stargazin, membrane potential dye (FDSS), glutamate EC50; hits were called plate by plate, in both directions | calls only at 30 µM | actives 3.5% (n = 40,000) | AID 1259245;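 active = any of four per-well response measures lying three or more SD from its plate-wide compound average, in either direction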
GIRK2 activator: Activates human GIRK2-containing potassium channels; HEK293 GIRK2/NPY4 cells, thallium flux fluorescence; P48051; activation (% efficacy), % for hits at 37.5 µM; 34,000 tested, under 10 active;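 active = primary screen hit, no activity in plain HEK293 cells, and in GIRK2-only cells above 5% efficacy rising with concentration; inactive = the rest, including fluorescent compounds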;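 note: efficacy is normalized control-subtracted fluorescence 15 s after thallium addition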
Target sequence (P48051 whole entry, looked up): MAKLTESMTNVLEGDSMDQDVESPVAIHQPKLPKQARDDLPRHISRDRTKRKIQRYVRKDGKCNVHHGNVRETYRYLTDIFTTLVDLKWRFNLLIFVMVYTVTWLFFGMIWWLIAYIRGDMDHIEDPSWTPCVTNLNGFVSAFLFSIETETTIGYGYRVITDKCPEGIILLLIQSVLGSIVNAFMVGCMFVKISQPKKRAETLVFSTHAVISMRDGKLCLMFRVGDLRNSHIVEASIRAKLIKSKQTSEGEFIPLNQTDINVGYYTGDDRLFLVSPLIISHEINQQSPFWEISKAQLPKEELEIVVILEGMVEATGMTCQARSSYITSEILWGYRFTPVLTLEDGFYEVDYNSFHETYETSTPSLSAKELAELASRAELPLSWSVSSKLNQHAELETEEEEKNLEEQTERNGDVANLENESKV
Calls only; i = inactive; nt = no result given; + = active, no number. Many of the other results were omitted from the sample, so hits are more common in it than they were.

SMILES	AMPAR-TARP mod	GIRK2 activator
CS(=O)(=O)c1ccc(CC(=O)Nc2ccc(Cl)cc2C(=O)c2ccccc2Cl)cc1	+	nt
O=C(NCC1CCN(C(=O)Oc2ccccc2)CC1)NC(c1ccccc1)c1ccccc1	i	i
CCn1nc(C)cc1C(=O)Nc1ccc(Cl)cc1C(=O)c1ccccc1Cl	i	i
CS(=O)(=O)N1CCCC(C(=O)Nc2ccc(Cl)cc2C(=O)c2ccccc2)C1 (stereo not given)	i	i
OC12CCCCC1C(c1ccccc1)NCC2 (stereo not given)	i	i
O=C(Cc1csc(Nc2ccccc2)n1)N1CCN(Cc2ccc3c(c2)OCO3)CC1	i	i
COc1ccc(NC2(C#N)CCCCC2)cc1	+	i
COc1ccc(/C=C2\Oc3cc(OC(=O)N(C)C)ccc3C2=O)cc1OC	+	nt
C#CC1(OCC(O)CNC2CCCC2)CCCCC1 (stereo not given)	i	i
